Pf apPOL inh = Pf-apPOL DNA polymerase inhibition | inhibition, % at 10 µM | 0.25% of 210,000 active | AID 1794808 | Recombinant Pf-apPOL, molecular beacon fluorescence, 1.5 h
mHTT CaM bind = mHTT-calmodulin interaction abrogation | P42858 | AlphaScreen His-mHTT/GST-CaM binding, luminescence | inhibition, % at 15 µM | 3.6% of 190,000 active | AID 1671202
Hits are given with their value. The sample as a whole holds a higher share of hits than the screen did. No stated cut-off is given here; in the data, active means inhibition above about 50%; inactive means the rest.

Results for COc1cccc(C2=NC(C(C)C)NC(c3ccccc3O)C2)c1 (stereo not given) ?
Pf apPOL inh: inactive; mHTT CaM bind: inactive

Results for O=C(Nc1ccccc1)C1C(c2ccccc2)C1(Cl)Cl (stereo not given) ?
Pf apPOL inh: inactive; mHTT CaM bind: inactive

Results for Cc1[nH]c2ccc(Cl)cc2c(=O)c1CN1CCCC1 ?
Pf apPOL inh: inactive; mHTT CaM bind: inactive

What do the screens show for `COc1cccc(C=C2Oc3c(ccc4c3CN(c3ccc5c(c3)OCCO5)CO4)C2=O)c1OC`?
Pf apPOL inh: inactive; mHTT CaM bind: 77

How did Cc1ccc(C)c(-c2csc(Nc3ccc(F)cc3)n2)c1 do in these assays?
Pf apPOL inh: inactive; mHTT CaM bind: inactive

How did CCN(CC)c1cc(F)c([N+](=O)[O-])cc1[N+](=O)[O-] do in these assays?
mHTT CaM bind: inactive

How did OC(CNCCc1ccccc1)c1ccccc1 (stereo not given) do in these assays?
Pf apPOL inh: inactive; mHTT CaM bind: inactive

How did CC(C)C1C(=O)N(Cc2cn(CCC3OCCO3)nn2)CCS(=O)(=O)N1Cc1ccc(-c2ccc(Cl)c(Cl)c2)cc1 (stereo not given) do in these assays?
Pf apPOL inh: inactive; mHTT CaM bind: 98.0

What do the screens show for `CCCC(=O)NC(c1ccc(F)cc1)c1ccc2cccnc2c1O` (stereo not given)?
Pf apPOL inh: inactive; mHTT CaM bind: 100.0

Results for O=C(Oc1ccc2c(c1)OC(=Cc1cccnc1)C2=O)c1ccncc1 ?
Pf apPOL inh: inactive; mHTT CaM bind: inactive

What do the screens show for `Cc1ccc(NCCNS(=O)(=O)Cc2ccccc2)nn1`?
Pf apPOL inh: inactive; mHTT CaM bind: inactive

How did COc1ccc(NC(c2cccnc2)c2ccc3cccnc3c2O)cc1 (stereo not given) do in these assays?
Pf apPOL inh: inactive; mHTT CaM bind: 99

How did COCCN1C(=O)CCC2(CNC(=O)c3ccc(C#N)cc3)CCCC12 (stereo not given) do in these assays?
Pf apPOL inh: inactive; mHTT CaM bind: inactive

Results for CC(C)C(=O)Nc1ccc2c(c1)CN(C(C)c1ccc(F)cc1)C(=O)CO2 (stereo not given) ?
Pf apPOL inh: inactive; mHTT CaM bind: inactive

How did O=C(c1ccccc1F)N1CCOc2ccccc2C1 do in these assays?
Pf apPOL inh: inactive; mHTT CaM bind: inactive

How did CC(C)c1cccc2sc(N(Cc3ccco3)C(=O)c3ccn(C)n3)nc12 do in these assays?
Pf apPOL inh: inactive; mHTT CaM bind: inactive

What do the screens show for `Cc1ccc(Cl)cc1N1CCN(CC(O)c2ccc3c(c2)CCN3)CC1` (stereo not given)?
Pf apPOL inh: inactive; mHTT CaM bind: 71

How did COc1cccc(C2C=C(c3ccc(C)cc3)Nc3nnnn32)c1OC (stereo not given) do in these assays?
Pf apPOL inh: inactive; mHTT CaM bind: inactive

How did COc1cccc2c1OC1(CCC(C)CC1)N1N=C(c3ccco3)CC21 (stereo not given) do in these assays?
Pf apPOL inh: inactive; mHTT CaM bind: inactive

Results for Cc1cccc(N2C(=O)C3C4C=CC(O4)C3C2=O)c1 (stereo not given) ?
Pf apPOL inh: inactive; mHTT CaM bind: inactive

How did NC(=O)c1cccc2c1NC(C(=O)O)C1CC=CC21 (stereo not given) do in these assays?
Pf apPOL inh: inactive; mHTT CaM bind: 71.3

What do the screens show for `Cn1c2ccc(Br)cc2c2nnc(SCN3C(=O)c4ccccc4C3=O)nc21`?
Pf apPOL inh: inactive; mHTT CaM bind: inactive

Results for CC12CC3(C)CC(C)(C1)CC(C(=O)Nc1ccc(C45CC6CC(CC(C6)C4)C5)cc1)(C2)C3 ?
Pf apPOL inh: inactive; mHTT CaM bind: inactive

What do the screens show for `N#CC1=C(N)Oc2n[nH]c(-c3ccccn3)c2C1c1ccncc1` (stereo not given)?
Pf apPOL inh: inactive; mHTT CaM bind: 53.0

What do the screens show for `CCCC(=O)Nc1ccccc1-c1ccccc1`?
Pf apPOL inh: inactive; mHTT CaM bind: inactive

How did O=C1C=CC(=O)N1c1ccc(Oc2cccc(Oc3ccc(N4C(=O)C=CC4=O)cc3)c2)cc1 do in these assays?
Pf apPOL inh: inactive; mHTT CaM bind: 91

What do the screens show for `CCOc1ccc(NS(=O)(=O)c2ccc3[nH]c4c(c3c2)CCCC4)cc1`?
Pf apPOL inh: inactive; mHTT CaM bind: 91

How did Cc1ccc(NC(=O)C2CCCN(c3nccc4sccc34)C2)c(C)c1 (stereo not given) do in these assays?
Pf apPOL inh: inactive; mHTT CaM bind: inactive

What do the screens show for `Cc1cccc(CN2CCc3nc(N4CCC(C)CC4)ncc3C2)c1`?
Pf apPOL inh: inactive; mHTT CaM bind: inactive

Results for O=C1C(=Cc2ccco2)Oc2c1ccc1c2CN(Cc2ccc3c(c2)OCO3)CO1 ?
Pf apPOL inh: inactive; mHTT CaM bind: inactive

What do the screens show for `Cc1ccccc1-n1nc2c(c1NC(=O)c1cccc(C(F)(F)F)c1)CSC2`?
Pf apPOL inh: inactive; mHTT CaM bind: 100

What do the screens show for `CC1C/C(=C\c2cccn2C)C(=O)/C(=C/c2cccn2C)C1` (stereo not given)?
Pf apPOL inh: inactive; mHTT CaM bind: 99

How did O=C(COc1ccccc1F)NCCn1nc(-c2ccco2)ccc1=O do in these assays?
Pf apPOL inh: inactive; mHTT CaM bind: inactive

What do the screens show for `COc1ccc(CN2COc3ccc4c(c3C2)OC(=Cc2ccco2)C4=O)cc1`?
Pf apPOL inh: inactive; mHTT CaM bind: 50.9

Results for NC(N)=Nc1nc(-c2ccccc2)c2ccccc2n1 ?
Pf apPOL inh: inactive; mHTT CaM bind: 73.3

Results for COCCN1C(=O)CCc2cc(NC(=O)c3ccc(Br)cc3)ccc21 ?
Pf apPOL inh: inactive; mHTT CaM bind: inactive

Screening data (PubChem)
